The structures appear in SMILES notation. The campaign covered roughly 330,000 compounds. About 7,700 (2.3%) were called active. Inconclusive results (about 26%) are left out. Calls follow the shape of the dose curve; as a rule, active = well fitted inhibition curve with a large enough effect; inconclusive = small, poorly fitted or top-dose-only effect, or effect the other way; inactive = flat fitted curve, though single readings scatter. The list comes from a sample in which actives are over-represented; it also holds similar structures and randomly drawn compounds. Entries that show only a call come without a potency.

The values below come from PubChem BioAssay AID504467 (National Center for Advancing Translational Sciences (NCATS), 2011).
Potency is read from the fitted curve at half-maximal effect.

The nature of the experiment: qHTS screen for small molecules that inhibit ELG1-dependent DNA repair in human embryonic kidney (HEK293T) cells expressing luciferase-tagged ELG1. Also: nearly all actives have a fitted effect of over 55% in size. As to conditions: HEK293T ELG1-luciferase reporter, luminescence, 16 h, DNA damage induced by 5-fluorouridine; series mostly up to 46.1 µM. The gist of the method:
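Reporter activity after DNA damage by 5-fluorouridine is monitored. Compound-treated cells incubate 16 hr at 37 °C, then ONE-Glo is added for 30 min before luminescence reading.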
With `COc1ccccc1C(CNC(=O)c1cccc(NS(=O)(=O)c2ccc(Br)cc2)c1)N(C)C` (stereo not given), the Potency result was “inactive”.

As for `Cc1cccn2c(=O)c(/C=C(\C#N)C(N)=O)c(N3CCCCCC3)nc12`, the Potency result is “inactive”.

For `COc1ccc(NC(=O)CN(C)C(=O)c2cc(C3CC3)nn2-c2ccccc2)cc1`, the Potency entry was “inactive”.

`O=C(COc1ccc(Br)cc1F)NCC1(N2CCCCC2)CCCCC1`: the Potency entry is “inactive”.

For the compound `Cc1cccc(-c2oc3ccc(-c4ccc5c(c4)OCO5)cc3c2C#Cc2cncn2C)c1`, the Potency entry was “inactive”.

As to `CCC(=O)Nc1ccc(S(=O)(=O)Nc2c(NC)c3ccccc3oc2=O)cc1`, the Potency entry was “inactive”.

For `CCN(C(=O)CSc1nc2ccccc2n1CC)C1CCS(=O)(=O)C1` (stereo not given), the Potency result is “inactive”.

`O=C(N/N=C/c1cc(Cl)cc([N+](=O)[O-])c1O)C(O)(c1ccccc1)c1ccccc1`: the Potency is 16.4 µM (active).

In the case of `CC(=O)N1c2ccc(S(=O)(=O)N3CCCC(C(=O)Nc4ccc(C)cc4C)C3)cc2CC1C` (stereo not given), the Potency entry is “inactive”.

Turning to `O=C(NNS(=O)(=O)c1c(F)cc(F)c(Cl)c1F)C12CC3CC(CC(C3)C1)C2`, the Potency entry is “inactive”.

With `Cc1cc(-c2ccccc2)n2nc(C)c(-c3ccccc3)c2n1`, the Potency entry was “inactive”.

Take `O=S(=O)(c1ccc(NC(=S)NN=C(C2CC2)C2CC2)cc1)N1CCOCC1`: the Potency result was “inactive”.

For `O=C1COc2ccc(C(=O)COC(=O)c3cccnc3Cl)cc2N1`, the Potency result was “inactive”.

`CCN1CCN(c2ccc(S(=O)(=O)N3CCCCC3)cc2NC(=O)c2cccc(NC(C)=O)c2)CC1`: the Potency result is “inactive”.

Regarding `Cc1ccc(OCC(=O)N/N=C\c2ccco2)c(C)c1`, the Potency entry is “inactive”.

Take `CN(C)/N=C/c1cc(Cl)cc([N+](=O)[O-])c1O`: the Potency result is “inactive”.

Regarding `COc1ccccc1N1CCN(S(=O)(=O)CCNC(=O)c2ccc(OC(C)C)cc2)CC1`, the Potency is 13 µM (active).

Consider `CCOc1ccc(C(=O)Nc2ccc(S(=O)(=O)Nc3cc(C)on3)cc2)cc1`, for which the Potency result is “inactive”.

As to `CCc1nnc(NC(=O)CSc2nc3c(c(=O)n2-c2ccccc2OC)SCC3)s1`, the Potency was 20.6 µM (active).

With `CCCN(C(=O)c1nc2nccc(C)n2n1)c1c(N)n(Cc2ccccc2)c(=O)[nH]c1=O`, the Potency result is “inactive”.

`Cc1ccc(N(Cc2ccc(C(=O)Nc3ccccc3C(=O)NCc3ccco3)cc2)S(C)(=O)=O)cc1C`: the Potency is 4.61 µM (active).

For the compound `COc1ccc(S(=O)(=O)/N=C2\C=C(NS(=O)(=O)c3ccccc3)C(=O)c3ccccc32)cc1`, the Potency is 23.1 µM (active).

For `O=C(CSc1nc2ccccc2s1)Nc1ccc(C(=O)O)cc1`, the Potency result is “inactive”.

As for `CC1C(=O)N(Cc2ccccc2)c2ccccc2N1C(=O)c1ccccc1` (stereo not given), the Potency was 25.9 µM (active).

With `O=C(Nc1ccc(F)cc1)N1CCCC(c2nc3c(nnn3Cc3ccccc3Cl)c(=O)[nH]2)C1` (stereo not given), the Potency result was “inactive”.

As for `CC(C)N(C(=O)[C@H]1C[C@H](CC(=O)NCCC2=CCCCC2)C(=O)N2CCc3c([nH]c4cc(CCC(=O)N(C)C)ccc34)[C@]12C)C(C)C`, the Potency result was “inactive”.

On to `Cc1ccc(NC(=O)C(C)OC(=O)Cc2c[nH]c3ccccc23)cc1S(=O)(=O)N1CCOCC1` (stereo not given), for which the Potency was 18.3 µM (active).

`CCN(C[C@H]1N[C@@](CC)(C(=O)OC)[C@H]2C(=O)N(C)C(=O)[C@@H]12)C(=O)Nc1ccc(F)cc1`: the Potency entry was “inactive”.

As for `Cc1cccn2c(=O)c3cc(C(=O)NCC4CCCO4)c(=N)n(Cc4ccc(F)cc4)c3nc12` (stereo not given), the Potency entry is “inactive”.

`CC(Sc1ccccc1F)C(=O)Nc1cccc(S(=O)(=O)N2CCOCC2)c1` (stereo not given): the Potency result is “inactive”.

`Cc1ccccc1NC(=O)Nc1ccccc1N1CCCCC1`: the Potency is 18.3 µM (active).

Turning to `COc1ccc(C(=O)CC(=O)C(=O)Nc2cc([N+](=O)[O-])ccc2OC)cc1`, the Potency result is “inactive”.

As for `CS(=O)(=O)N1CCN(C(=O)c2cc3ccccc3oc2=O)CC1`, the Potency entry was “inactive”.

Consider `COc1ccc(NC(=O)NCCN2CCN(c3ccc(C)cc3)CC2)c(Cl)c1`, for which the Potency entry is “inactive”.

As for `O=C(Nc1ccccc1F)c1ccc(S(=O)(=O)N2CCCCCC2)cc1`, the Potency result was “inactive”.

`Oc1ccc2ccccc2c1C=Nc1ccccc1`: the Potency entry is “inactive”.

With `Cc1cc(C)c(S(=O)(=O)N2CCC(C(=O)OCc3c(C)noc3C)CC2)c(C)c1`, the Potency result was “inactive”.

For the compound `CN(CC(=O)Nc1ccc(F)c(F)c1F)C(=O)Cn1cnc2c1c(=O)n(C)c(=O)n2C`, the Potency result is “inactive”.

With `COc1ccc(-c2nn(-c3ccccc3)cc2C(=O)Nc2nccs2)cc1OC`, the Potency is 3.26 µM (active).

For the compound `CCc1cc2c(N3CCN(c4nnc(CC)s4)CC3)ncnc2s1`, the Potency was 18.4 µM (active).

On to `c1csc(CN2CCN(Cc3cccs3)C2c2cccs2)c1`, for which the Potency result was “inactive”.

`COc1ccc(Cl)cc1NC(=O)CN(C)CC(=O)Nc1ccc2c(c1)OCO2`: the Potency entry was “inactive”.

In the case of `COc1ccc(N(Cc2ccc(N(C)C)cc2)C(=O)c2ccc(S(C)(=O)=O)cc2)cc1`, the Potency result is “inactive”.

With `CC(C)Oc1ccc(S(=O)(=O)N2CCOCC2)cc1NC(=O)C1CSC2(C)CCC(=O)N12` (stereo not given), the Potency entry was “inactive”.

For `Cc1cc(C)n2nc(C(=O)Nc3cccc(S(=O)(=O)N4CCOCC4)c3)nc2n1`, the Potency entry was “inactive”.

In the case of `OC(COc1ccc(F)cc1Cl)CN1CCc2ccccc2C1` (stereo not given), the Potency entry is “inactive”.

For the compound `Cc1ccc(OCC(=O)Nc2ccc(N3CCN(C(=O)c4ccco4)CC3)cc2)c(C)c1`, the Potency is 10.3 µM (active).

As for `CCC1CCCCN1C(=O)CSc1nc2c(c(=O)n1C)SC(C)C2` (stereo not given), the Potency entry was “inactive”.

On to `C#CCOc1ccccc1/C=C1/C(=O)ON=C1C`, for which the Potency result is “inactive”.

`CCc1cccc(NC(=O)CCCN2C(=O)C(c3ccccc3)Oc3cccnc32)c1` (stereo not given): the Potency result was “inactive”.

With `O=C(N[C@H]1C/C=C\C(c2cccc(F)c2)N(Cc2ccccc2)C(=O)C1)OCC1c2ccccc2-c2ccccc21` (stereo not given in full), the Potency entry was “inactive”.

For `Cc1ccc(C(=O)OCC(=O)NCc2cc(C)c(O)c(C)c2)cc1S(=O)(=O)N1CCCCC1`, the Potency was 7.3 µM (active).

Turning to `COc1cc(OC)c(N2CC(C(=O)Nc3cc(Cl)ccc3N3CCOCC3)CC2=O)cc1Cl` (stereo not given), the Potency entry was “inactive”.

As for `CCCn1c(SCC(=O)N2CCc3ccccc32)nnc1-c1ccncc1`, the Potency entry is “inactive”.

For the compound `CCc1nc(Nc2ccc(NC(C)=O)cc2)c2oc3ccccc3c2n1`, the Potency entry was “inactive”.

On to `O=C(CN1CCc2ccccc2C1)Nc1cccc(S(=O)(=O)N2CCOCC2)c1`, for which the Potency result was “inactive”.

For `CCCCC(=O)NNC(=S)NC(=O)C(c1ccccc1)c1ccccc1`, the Potency entry was “inactive”.

Take `COc1ccc(-c2oc3ncnc(NCCCO)c3c2-c2ccc(OC)cc2)cc1`: the Potency was 18.3 µM (active).

On to `COc1ccccc1S(=O)(=O)NCc1ccc(C(=O)N(C)Cc2ccc(F)cc2)cc1`, for which the Potency result was “inactive”.

`Cc1noc(COc2ccccc2OCC(O)CNC(C)(C)C)n1` (stereo not given): the Potency result is “inactive”.

Take `COc1ccccc1N1CCN(C(=O)Cn2nnc(-c3cccs3)n2)CC1`: the Potency result was “inactive”.

In the case of `O=C(COc1ccccc1F)NNC(=O)c1cc(Br)ccc1Cl`, the Potency entry was “inactive”.

Regarding `NS(=O)(=O)c1cccnc1Nc1cccc(Cl)c1`, the Potency entry was “inactive”.

For `COc1ccc(C(=O)NC2CCN(C(=S)NCCc3ccccc3)CC2)cc1`, the Potency result is “inactive”.

Regarding `COCCN(Cc1ccccc1)C(=O)Cc1ccc(S(=O)(=O)N2CCOCC2)s1`, the Potency result is “inactive”.

With `COc1ccc(C)cc1S(=O)(=O)N1CCN(S(=O)(=O)c2cc(C(=O)O)ccc2C)CC1`, the Potency entry was “inactive”.

In the case of `Cc1ccc(C)c(OCC(=O)N2CCN(C(=O)c3ccco3)CC2)c1`, the Potency result was “inactive”.

As for `OC(COc1ccc(Br)cc1)CN1CCCC1` (stereo not given), the Potency result is “inactive”.

As for `Cc1cc2oc(=O)cc(CN(C)Cc3ccc(OC(F)F)cc3)c2cc1Cl`, the Potency entry was “inactive”.

With `O=C(CSc1c2c(nc3ccc(Cl)cc13)CCCC2)NCc1ccco1`, the Potency entry was “inactive”.

On to `NC(=O)Nc1ccc(C(=O)OCC(=O)NC2CCCc3ccccc32)cc1` (stereo not given), for which the Potency result is “inactive”.

As for `OCCCNc1nccc(-c2cc(Nc3cccc(Cl)c3)ncn2)n1`, the Potency is 0.92 µM (active).

Take `O=C1COc2ccc(C(=O)COC(=O)c3ccccc3Cl)cc2N1`: the Potency entry is “inactive”.

In the case of `Cc1ccc(S(=O)(=O)N2CCOCC2)cc1NC(=O)CSc1nnc(N)s1`, the Potency entry is “inactive”.

Turning to `CC(=O)c1ccc(S(=O)(=O)N2CCC3(CC2)OCCO3)cc1`, the Potency result is “inactive”.

Take `COc1ccccc1N(C)C(=O)c1cc(S(=O)(=O)N2CCc3ccccc32)cn1C`: the Potency entry is “inactive”.

For the compound `COC(=O)c1c(NC(=O)C2CC(C)=C(C)CC2C(=O)O)sc2c1CCCCC2` (stereo not given), the Potency entry was “inactive”.

For the compound `CN(CC(=O)Nc1ccc(F)cc1)C(=O)c1ccc(-c2ccc(Cl)cc2)o1`, the Potency entry is “inactive”.

As for `O=C(Nc1ccc(-c2csc(Nc3cccc(C(F)(F)F)c3)n2)cc1)c1cccc(C(F)(F)F)c1`, the Potency was 10.3 µM (active).

In the case of `CCOC(=O)CNC(=O)CSc1ccc2nnc(-c3cccnc3)n2n1`, the Potency result is “inactive”.

`c1ccc(-c2nc(NCc3ccco3)c3ccccc3n2)cc1`: the Potency entry was “inactive”.

In the case of `O=C1/C(=C\c2cccnc2)CN(Cc2ccccc2)C/C1=C\c1cccnc1`, the Potency is 3.66 µM (active).

Consider `CCN(CC)P(=O)(Nc1ccc(SC(F)F)cc1)c1ccc(N(C)C)cc1NC(=O)c1ccco1` (stereo not given), for which the Potency is 7.3 µM (active).

`CCOC(=O)c1ccc(Nc2cc(C)nc3nc(C)nn23)cc1`: the Potency entry is “inactive”.

For the compound `O=C(Nc1ccc(C(F)(F)F)cc1)c1cccc(-n2cnnn2)c1`, the Potency entry is “inactive”.

As to `CCCN(CC(=O)Nc1ccccc1C)C(=O)c1ccc2[nH]c3c(c2c1)CC(C)CC3` (stereo not given), the Potency is 9.2 µM (active).

With `Cc1ccc(Cn2cc(C(=O)NN)c(=O)c3ccc(F)cc32)cc1`, the Potency entry is “inactive”.

Regarding `Cc1ccccc1NC(=O)CSc1nc2ccc(Nc3nc(N4CCOCC4)nc(N4CCOCC4)n3)cc2s1`, the Potency is 1.3 µM (active).

`O=C(O)c1ccccc1-c1ccccc1C(=O)Nc1cccc2ccccc12`: the Potency result is “inactive”.

In the case of `COc1cc2c(cc1OC)CN(C(=O)c1cc(=O)c3ccccc3o1)CC2`, the Potency was 8.2 µM (active).

In the case of `O=C(COC(=O)c1c2c(nc3ccccc13)/C(=C\c1cccs1)CCC2)Nc1ccccc1Cl`, the Potency is 16.4 µM (active).

Take `CN1C(=O)[C@H]2[C@@H](/C=C/c3ccccc3)N3C(=O)CN(Cc4ccc(-c5ccccc5)cc4)C(=O)[C@@]3(C)[C@H]2C1=O`: the Potency result was “inactive”.

Consider `Oc1ccc(N=Cc2c(O)ccc3ccccc23)cc1`, for which the Potency entry was “inactive”.

On to `CCC(C)[C@H](NC(=O)N1CCn2c1nc1ccccc12)C(=O)NCc1ccc(OC)cc1` (stereo not given in full), for which the Potency result is “inactive”.

For `CC1(C)C[C@H]2C3=CCC4[C@@]5(C)CC[C@H](O)[C@](C)(CO)C5CC[C@@]4(C)[C@]3(C)C[C@@H](O)[C@@]2(CO)[C@@H](O)[C@@H]1O` (stereo not given in full), the Potency result is “inactive”.

In the case of `O=C(Nc1ccc(N2CCOCC2)cc1)c1cccc(S(=O)(=O)N2CCOCC2)c1`, the Potency result is “inactive”.

On to `Cc1ccc(F)cc1NC(=O)CSCc1c(C)noc1C`, for which the Potency entry was “inactive”.

As for `Cc1cccn2c(CNCC(C)Oc3cccnc3)c(C(=O)N3CCOCC3)nc12` (stereo not given), the Potency result is “inactive”.

As to `O=C1NC(Cc2ccc(O)cc2)c2nc3ccc(Cl)cc3c(=O)n2-c2ccccc21` (stereo not given), the Potency result was “inactive”.

On to `COc1ccc2nc(Nc3nc4ccc(NC(C)=O)cc4s3)sc2c1`, for which the Potency entry is “inactive”.
